{"source": "ChEMBL document CHEMBL5606458", "about": "“ASAP - ZIKV NS2B-NS3 protease fluorescence single point” (2024)", "target": "Nonstructural protein 3 (Zika virus) (UniProt A0A024AXB9)", "sequence (A0A024AXB9 as listed by the source)": "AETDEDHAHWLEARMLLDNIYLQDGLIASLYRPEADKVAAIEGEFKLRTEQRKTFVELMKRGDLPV", "key": {"[1]": {"details": "PRVABC59, Concentration 50.0 uM, Number of replicates 1.0"}, "[2]": {"details": "PRVABC59, Concentration 15.0 uM, Number of replicates 1.0"}}, "note": "Out of some 2,700 compounds screened, about 160 (5.9%) showed an effect of 50% or more. What follows is part of a selection rich in strong results, with near analogues and random picks from the rest."}
{"smiles": "CCCCCN(CCCCC)C(=O)C1CCN(c2ccc(C=O)cc2)CC1", "values": [{"measurement": "inhibition", "setting": "[1]", "result": 26.1, "unit": "%"}]}
{"smiles": "O=Cc1ccc(N2CCC(C(=O)Nc3c(F)cc(F)cc3Cl)CC2)cc1", "values": [{"measurement": "inhibition", "setting": "[1]", "result": 23.6, "unit": "%"}]}
{"smiles": "COc1cc2c(cc1NC(=O)c1cc(Cl)ccc1NS(=O)(=O)c1ccc(Oc3ccccc3Cl)cc1)oc1ccccc12", "values": [{"measurement": "inhibition", "setting": "[2]", "result": 36.2, "unit": "%"}]}
{"smiles": "O=C(Nc1ncccc1C(F)(F)F)c1cc(Cl)ccc1NS(=O)(=O)c1ccc(Oc2ccccc2Cl)cc1", "values": [{"measurement": "inhibition", "setting": "[2]", "result": 25.1, "unit": "%"}]}
{"smiles": "Cn1cc(NC(=O)c2cccc3ncccc23)cn1", "values": [{"measurement": "inhibition", "setting": "PRVABC59, Concentration 49.5 uM, Number of replicates 2.0, Standard deviation 3.392303236065074 %", "result": -6.29, "unit": "%"}, {"measurement": "inhibition", "setting": "PRVABC59, Concentration 99.01 uM, Number of replicates 2.0, Standard deviation 4.211868261497117 %", "result": -5.3, "unit": "%"}, {"measurement": "inhibition", "setting": "PRVABC59, Concentration 198.0 uM, Number of replicates 2.0, Standard deviation 3.7498965706755105 %", "result": -3.61, "unit": "%"}]}
{"smiles": "O=Cc1ccc(N2CCC(C(=O)N3CCN(CCOCCO)CC3)CC2)cc1", "values": [{"measurement": "inhibition", "setting": "[1]", "result": 21.2, "unit": "%"}]}
{"smiles": "COc1ccc([C@H](C)NC(=O)c2cc(Cl)ccc2NS(=O)(=O)c2ccc(Oc3ccccc3Cl)cc2)cc1", "values": [{"measurement": "inhibition", "setting": "[2]", "result": 35.3, "unit": "%"}]}
{"smiles": "O=Cc1ccc(N2CCC(C(=O)Nc3ccc(Cl)nc3Cl)CC2)cc1", "values": [{"measurement": "inhibition", "setting": "[1]", "result": 20.5, "unit": "%"}]}
{"smiles": "c1cnc2c(C3CCN(Cc4ccc5[nH]cnc5c4)CC3)c[nH]c2c1", "values": [{"measurement": "inhibition", "setting": "PRVABC59, Concentration 49.5 uM, Number of replicates 2.0, Standard deviation 2.816135776094685 %", "result": 1.64, "unit": "%"}, {"measurement": "inhibition", "setting": "PRVABC59, Concentration 99.01 uM, Number of replicates 2.0, Standard deviation 1.9941147484327908 %", "result": 7.38, "unit": "%"}, {"measurement": "inhibition", "setting": "PRVABC59, Concentration 198.0 uM, Number of replicates 2.0, Standard deviation 0.19707731493778816 %", "result": 19.3, "unit": "%"}]}
{"smiles": "CC(C)(C)c1ccc(S(=O)(=O)N2CCN(C(=O)c3cc(Cl)ccc3NS(=O)(=O)c3ccc(Oc4ccccc4Cl)cc3)CC2)cc1", "values": [{"measurement": "inhibition", "setting": "[2]", "result": 14.3, "unit": "%"}]}
{"smiles": "COc1ccc(S(=O)(=O)Nc2ccc(C(=O)O)cc2)cc1", "values": [{"measurement": "inhibition", "setting": "PRVABC59, Concentration 49.5 uM, Number of replicates 2.0, Standard deviation 1.0137935505852833 %", "result": 2.03, "unit": "%"}, {"measurement": "inhibition", "setting": "PRVABC59, Concentration 99.01 uM, Number of replicates 2.0, Standard deviation 1.063246976754026 %", "result": 4.7, "unit": "%"}, {"measurement": "inhibition", "setting": "PRVABC59, Concentration 198.0 uM, Number of replicates 2.0, Standard deviation 1.989546367228998 %", "result": 3.61, "unit": "%"}]}
{"smiles": "COc1ccc(S(=O)(=O)n2nc(OC(=O)c3ccccc3)cc2N)cc1", "values": [{"measurement": "inhibition", "setting": "PRVABC59, Concentration 49.5 uM, Number of replicates 2.0, Standard deviation 0.018531126353269887 %", "result": 99.1, "unit": "%"}, {"measurement": "inhibition", "setting": "PRVABC59, Concentration 99.01 uM, Number of replicates 2.0, Standard deviation 0.03874003445206144 %", "result": 99.1, "unit": "%"}, {"measurement": "inhibition", "setting": "PRVABC59, Concentration 198.0 uM, Number of replicates 2.0, Standard deviation 0.035373681367799316 %", "result": 99, "unit": "%"}]}
{"smiles": "COc1ccc(S(=O)(=O)N2CCC(C(=O)Nc3nc4ccccc4s3)CC2)cc1", "values": [{"measurement": "inhibition", "setting": "PRVABC59, Concentration 49.5 uM, Number of replicates 2.0, Standard deviation 3.281212488466362 %", "result": 4.02, "unit": "%"}, {"measurement": "inhibition", "setting": "PRVABC59, Concentration 99.01 uM, Number of replicates 2.0, Standard deviation 0.8753020409515783 %", "result": 5.17, "unit": "%"}, {"measurement": "inhibition", "setting": "PRVABC59, Concentration 198.0 uM, Number of replicates 2.0, Standard deviation 6.6794445217114635 %", "result": 7.79, "unit": "%"}]}
{"smiles": "CN(Cc1cccc(F)c1F)C(=O)c1cc(Cl)ccc1NS(=O)(=O)c1ccc(Oc2ccccc2Cl)cc1", "values": [{"measurement": "inhibition", "setting": "[2]", "result": 31.2, "unit": "%"}]}
{"smiles": "CC(C)CCN(CCC(C)C)C(=O)c1cc(Cl)ccc1NS(=O)(=O)c1ccc(Oc2ccccc2Cl)cc1", "values": [{"measurement": "inhibition", "setting": "[2]", "result": 18.8, "unit": "%"}]}
{"smiles": "CS(=O)(=O)c1ccc(O)c(NC(=O)c2cc(Cl)ccc2NS(=O)(=O)c2ccc(Oc3ccccc3Cl)cc2)c1", "values": [{"measurement": "inhibition", "setting": "[2]", "result": 32.3, "unit": "%"}]}
{"smiles": "COc1nscc1-c1ccccc1C(=O)Nc1cnn(C)c1", "values": [{"measurement": "inhibition", "setting": "PRVABC59, Concentration 49.5 uM, Number of replicates 2.0, Standard deviation 2.0613155081961194 %", "result": -1.46, "unit": "%"}, {"measurement": "inhibition", "setting": "PRVABC59, Concentration 99.01 uM, Number of replicates 2.0, Standard deviation 1.0972097923679232 %", "result": 1.42, "unit": "%"}, {"measurement": "inhibition", "setting": "PRVABC59, Concentration 198.0 uM, Number of replicates 2.0, Standard deviation 0.19246139208887503 %", "result": 3.36, "unit": "%"}]}
{"smiles": "O=C(Cn1sc2ccccc2c1=O)Nc1cccc(OCc2cn(CC(=O)Nc3ccccc3Oc3ccccc3)nn2)c1", "values": [{"measurement": "inhibition", "setting": "PRVABC59, Concentration 49.5 uM, Number of replicates 2.0, Standard deviation 0.019067908615904634 %", "result": 53.7, "unit": "%"}, {"measurement": "inhibition", "setting": "PRVABC59, Concentration 99.01 uM, Number of replicates 2.0, Standard deviation 0.0558469345004512 %", "result": 58.2, "unit": "%"}, {"measurement": "inhibition", "setting": "PRVABC59, Concentration 198.0 uM, Number of replicates 2.0, Standard deviation 0.30102425600760013 %", "result": 69.5, "unit": "%"}]}
{"smiles": "CCN(CC)S(=O)(=O)c1ccc(NC(=O)c2cc(Cl)ccc2NS(=O)(=O)c2ccc(Oc3ccccc3Cl)cc2)cc1", "values": [{"measurement": "inhibition", "setting": "[2]", "result": 27.6, "unit": "%"}]}
{"smiles": "O=C(Nc1ccc(-n2cccn2)cc1)c1cc(Cl)ccc1NS(=O)(=O)c1ccc(Oc2ccccc2Cl)cc1", "values": [{"measurement": "inhibition", "setting": "[2]", "result": 71.5, "unit": "%"}]}
{"smiles": "Cc1nccn1-c1ccc(NC(=O)c2cc(Cl)ccc2NS(=O)(=O)c2ccc(Oc3ccccc3Cl)cc2)cc1", "values": [{"measurement": "inhibition", "setting": "[2]", "result": 43.8, "unit": "%"}]}
{"smiles": "O=C(NCc1cccc(-n2cccn2)c1)c1cc(Cl)ccc1NS(=O)(=O)c1ccc(Oc2ccccc2Cl)cc1", "values": [{"measurement": "inhibition", "setting": "[2]", "result": 33.4, "unit": "%"}]}
{"smiles": "O=C(Nc1ccc(-n2ccnc2)cc1)c1cc(Cl)ccc1NS(=O)(=O)c1ccc(Oc2ccccc2Cl)cc1", "values": [{"measurement": "inhibition", "setting": "[2]", "result": 63.6, "unit": "%"}]}
{"smiles": "CCN1CCN(c2ccc(NC(=O)c3cc(Cl)ccc3NS(=O)(=O)c3ccc(Oc4ccccc4Cl)cc3)cc2)CC1", "values": [{"measurement": "inhibition", "setting": "[2]", "result": 17.1, "unit": "%"}]}
{"smiles": "COc1ccc([C@@H](C)NC(=O)C2CCN(c3ccc(C=O)cc3)CC2)cc1OC", "values": [{"measurement": "inhibition", "setting": "PRVABC59, Concentration 10.0 uM, Number of replicates 1.0", "result": 22.9, "unit": "%"}]}
{"smiles": "O=C(N[C@H](c1ccccc1)[C@@H](O)c1ccccc1)c1cc(Cl)ccc1NS(=O)(=O)c1ccc(Oc2ccccc2Cl)cc1", "values": [{"measurement": "inhibition", "setting": "[2]", "result": 45.7, "unit": "%"}]}
{"smiles": "C[C@@H](CC(C)(C)c1ccccc1)NC(=O)c1cc(Cl)ccc1NS(=O)(=O)c1ccc(Oc2ccccc2Cl)cc1", "values": [{"measurement": "inhibition", "setting": "[2]", "result": 18.2, "unit": "%"}]}
{"smiles": "CC(C)(C)[C@H](NC(=O)c1cc(Cl)ccc1NS(=O)(=O)c1ccc(Oc2ccccc2Cl)cc1)c1ccccc1", "values": [{"measurement": "inhibition", "setting": "[2]", "result": 57.8, "unit": "%"}]}
{"smiles": "O=C(N[C@H](c1ccccc1)C(F)(F)F)c1cc(Cl)ccc1NS(=O)(=O)c1ccc(Oc2ccccc2Cl)cc1", "values": [{"measurement": "inhibition", "setting": "[2]", "result": 60.6, "unit": "%"}]}
{"smiles": "C[C@H](NC(=O)c1cc(Cl)ccc1NS(=O)(=O)c1ccc(Oc2ccccc2Cl)cc1)c1ccccc1C(F)(F)F", "values": [{"measurement": "inhibition", "setting": "[2]", "result": 42.7, "unit": "%"}]}
{"smiles": "C[C@H](NC(=O)c1cc(Cl)ccc1NS(=O)(=O)c1ccc(Oc2ccccc2Cl)cc1)c1cccc(C(F)(F)F)c1", "values": [{"measurement": "inhibition", "setting": "[2]", "result": 39.3, "unit": "%"}]}
{"smiles": "Cc1cnccc1NC(=O)c1cccc(-n2cnnn2)c1", "values": [{"measurement": "inhibition", "setting": "PRVABC59, Concentration 49.5 uM, Number of replicates 2.0, Standard deviation 4.148081450793093 %", "result": -4.56, "unit": "%"}, {"measurement": "inhibition", "setting": "PRVABC59, Concentration 99.01 uM, Number of replicates 2.0, Standard deviation 2.8220872377424997 %", "result": -2.1, "unit": "%"}, {"measurement": "inhibition", "setting": "PRVABC59, Concentration 198.0 uM, Number of replicates 2.0, Standard deviation 5.644174285824181 %", "result": -3.31, "unit": "%"}]}
{"smiles": "O=Cc1ccc(N2CCC(C(=O)Nc3ccc(F)cc3Br)CC2)cc1", "values": [{"measurement": "inhibition", "setting": "[1]", "result": 20.8, "unit": "%"}]}
{"smiles": "CCN(CCOc1ccccc1C)C(=O)C1CCN(c2ccc(C=O)cc2)CC1", "values": [{"measurement": "inhibition", "setting": "[1]", "result": 25.1, "unit": "%"}]}
{"smiles": "O=C(c1cc(Cl)ccc1NS(=O)(=O)c1ccc(Oc2ccccc2Cl)cc1)N1CCCN(c2ccc(C(F)(F)F)cn2)CC1", "values": [{"measurement": "inhibition", "setting": "[2]", "result": 30, "unit": "%"}]}
{"smiles": "CCN1CCOC[C@H]1C(=O)Nc1cc(Cl)cc(C(=O)NC(C)(C)CO)c1", "values": [{"measurement": "inhibition", "setting": "PRVABC59, Concentration 49.5 uM, Number of replicates 2.0, Standard deviation 1.425535849610213 %", "result": -1.8, "unit": "%"}, {"measurement": "inhibition", "setting": "PRVABC59, Concentration 99.01 uM, Number of replicates 2.0, Standard deviation 1.345541763339264 %", "result": -2.76, "unit": "%"}, {"measurement": "inhibition", "setting": "PRVABC59, Concentration 198.0 uM, Number of replicates 2.0, Standard deviation 3.0049064318797343 %", "result": -3.73, "unit": "%"}]}
